From the supplement of paper PMC6555819

Key:
Assay in all cases: PBM binding z-score (relative to random genomic background probes); higher = stronger binding; sequences stand for … in GC…GCGATTGACAGCGTAGAATGAAGG
[1] = tested on: FXR:RXRa (NR concentration 270 nM, RXRa partner concentration 90 nM)
Method in brief: (§1)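 Random background probes are the reference for binding z-scores. These scores derive from regression-normalized fluorescence on custom Agilent 4×180K protein-binding microarrays incubated 1 h with ligand-free nuclear receptor dimers. Binding was detected with antibodies against each partner (one per run).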

[2] = tested on: LXRa:RXRa (NR concentration 270 nM, RXRa partner concentration 90 nM)
Method in brief: as §1

[3] = tested on: LXRa homodimer (NR concentration 270 nM)
Method in brief: as §1

[4] = tested on: LXRb:RXRa (NR concentration 270 nM, RXRa partner concentration 90 nM)
Method in brief: as §1

[5] = tested on: LXRb homodimer (NR concentration 270 nM)
Method in brief: as §1

[6] = tested on: PPARa:RXRa (NR concentration 270 nM, RXRa partner concentration 90 nM)
Method in brief: as §1

[7] = tested on: PPARg:RXRa (NR concentration 180 nM, RXRa partner concentration 90 nM)
Method in brief: as §1

[8] = tested on: PPARg:RXRa 270nM:90nM, anti-RXR (NR concentration 270 nM, RXRa partner concentration 90 nM)
Method in brief: as §1

[9] = tested on: PPARg:RXRa 30nM:10nM, anti-RXR (NR concentration 30 nM, RXRa partner concentration 10 nM)
Method in brief: as §1

[10] = tested on: PPARg:RXRa 90nM:30nM, anti-RXR (NR concentration 90 nM, RXRa partner concentration 30 nM)
Method in brief: as §1

Sequence | PBM binding z-score [1] | PBM binding z-score [2] | PBM binding z-score [3] | PBM binding z-score [4] | PBM binding z-score [5] | PBM binding z-score [6] | PBM binding z-score [7] | PBM binding z-score [8] | PBM binding z-score [9] | PBM binding z-score [10]
CCAACTAGGTCAAGAGGTCAAAGTCCGCTTCCCG | 6.96 | 6.55 | 6.26 | 5.47 | 1.76 | 6.42 | 9.41 | 7.99 | 6.27 | 8.1
CGTCCAAGGTCAGAGAGGGCAGTGAATGCCGAGT | 5.26 | 3.77 | 0.447 | 2.71 | -0.0412 | 4.26 | 2.13 | 2.88 | 0.148 | 1.46
CCTCGGAGGACAACATGAGGTCAGAGCTGCCAGA | 1.56 | 3.37 | 3.95 | 2.18 | -0.278 | 2.38 | 0.717 | 0.534 | -0.623 | 0.0899
ATTAGCAGGCCAAGGGTCACTCAAGATTAGTCCG | 2.8 | 2.8 | 0.436 | 2.69 | -0.147 | 4.73 | 7.98 | 7.44 | 6.52 | 7.55
TAGCCTAGGTCATTGGGCCTGTATAGTACGCATC | 4.24 | 3.47 | 0.96 | 2.39 | -0.0318 | 3.52 | 2.18 | 2.86 | 0.506 | 1.59
TCATATAGGTAAATGCTAGGTGACAGTCCGATCT | 0.752 | 0.626 | -0.0198 | 0.519 | -0.279 | 1.12 | 0.994 | 2.02 | 3.61 | 2.54
GCTGCTAGGTCAGGTTGGTCAGCTATCGGGTACG | 1.38 | 0.811 | -0.13 | 0.574 | -0.138 | 1.42 | 0.304 | 1.19 | -0.614 | 0.562
CCTTTTAGTTGACCATAAGGGCAACCGAAGCTCG | 0.795 | 0.621 | 0.344 | 0.707 | 1.3 | 0.649 | 0.247 | 0.669 | 0.0181 | 0.427
TCGAGTAGGTTAGTCGGAGCATTCAGCCAACATA | -0.453 | -0.512 | -0.667 | -0.741 | -1.46 | 0.0631 | -0.127 | 0.379 | 0.624 | 0.538
ATATGTAGGTTAAGTGTCATTCAGGTTGGTTCGC | 1.68 | 2.16 | 1.09 | 1.93 | 0.826 | 4.74 | 7.81 | 7.39 | 6.14 | 7.88
AGTCAAAGTTCACTCGGTAACGTAAGATTCAGCT | 5.02 | 5.41 | 3.18 | 3.38 | 1.27 | 4.24 | 5.6 | 5.93 | 2.54 | 4.94
CTCGAAAGGCCGGTTGAGGTGAGTATACGGATAA | -0.00227 | -0.411 | -0.91 | -0.654 | -0.709 | -0.134 | -0.122 | -0.607 | -0.213 | -0.48
CGTCCAAGGTCATAGCAGGTCAGTGAAGACAGAT | 7.63 | 7.02 | 3.65 | 5.58 | 0.842 | 5.85 | 5.23 | 5.24 | 2.03 | 4.17
TTACCAAGGTGAAACGTCGTTGATGCACGCCTTG | 0.678 | 0.335 | -0.246 | 0.141 | -0.495 | 1.96 | 1.66 | 2.76 | 1.24 | 2.15
ATATGTAGGTTAGGTGGGGTCATTCAGACTAGGC | 5.01 | 6.16 | 3.73 | 5.37 | 2.74 | 5.23 | 5.59 | 5.49 | 2.48 | 4.67
CCCTACGGGTCACTCCAGGTTATAGCATCGGAGT | 5.25 | 7.47 | 2.12 | 5.1 | 0.052 | 4.21 | 2.65 | 3.2 | 0.655 | 1.6
TCGAGTAGGTTAGGGGCATTTAGAATGGCGTCGA | 0.425 | 0.611 | -0.123 | 0.871 | 0.134 | 1.37 | 0.729 | 2.07 | 1.37 | 1.68
CAAACTAGGTCACAGCGGTCAAAGTCCGTGCGTA | 5.25 | 5.23 | 5.2 | 4.06 | 0.739 | 5.65 | 8.85 | 7.4 | 5.13 | 7.02
ATCAAAAGGTCGACGAGGTGAGTATACACCGTTT | 4.64 | 3.46 | 0.265 | 2.86 | 0.587 | 4.82 | 3.29 | 3.63 | 1.47 | 2.53
TCGTATAGGTAATACAGGTGAAAGTCGGCATCTA | 0.718 | 1.21 | 0.63 | 0.967 | -0.231 | 1.75 | 0.665 | 1.96 | 2.76 | 2.39
CCACGGAGGACAACAGGAGGTCAGAGCTGCCAGA | 1.09 | 2.38 | 2.44 | 1.7 | -0.198 | 2.21 | 0.672 | 0.164 | -0.705 | -0.441
CGAACTAGGGCAAGGACAGTGAATCTCCGCACGC | 0.00807 | -0.366 | 0.0437 | -0.81 | -0.814 | 1.76 | 2.96 | 3.03 | 0.479 | 1.87
CTGACTGGGGCAAGGTTACCATAACGCACAGCCA | 0.457 | 0.792 | -0.00434 | 1.54 | -0.221 | 2.63 | 4.03 | 4.4 | 1.45 | 3.67
TCATATAGGTAATACAGGTGAAAATCGGCATCTA | 1.35 | 1.37 | 0.422 | 1.27 | 0.421 | 2 | 1.78 | 2.58 | 4.1 | 3.43

Sequence | PBM binding z-score [1] | PBM binding z-score [2] | PBM binding z-score [3] | PBM binding z-score [4] | PBM binding z-score [5] | PBM binding z-score [6] | PBM binding z-score [7] | PBM binding z-score [8] | PBM binding z-score [9] | PBM binding z-score [10]
TCTAGTTGGTCACGGAGGTCACACAGGACGGGTA | 3.66 | 3.54 | 2.46 | 3.05 | 0.75 | 3.83 | 3.74 | 3.76 | 3.51 | 3.91
CAGCCTAGGTCAGGGCCAGTAAAGGAGGAACGTT | 1.69 | 0.93 | -0.563 | 0.471 | -1.1 | 2.26 | 0.751 | 0.991 | -0.53 | 0.142
AATACAGGGTCATCGTAGGACAGAGTACGCACAG | 7.26 | 6.53 | 2.99 | 4.91 | 1.66 | 5.73 | 6.66 | 6.04 | 3.07 | 4.95
TTACCAGGGTGAAAGGTCGTTGATGCACGCCTTG | 3.76 | 3.21 | 0.701 | 3.12 | -0.0752 | 5.36 | 8.62 | 7.7 | 6.89 | 9.22
CGAACGAGGGCATGAGTTGAAAGCAAATGCCGAT | 0.434 | 0.165 | -0.523 | 0.0977 | -0.959 | 1.85 | 1.37 | 1.83 | 0.552 | 1.12
TAGCCTAGGTAATTGGGCCAGTATAGTACGCATC | -0.768 | -1.07 | -0.581 | -0.51 | -0.491 | 0.679 | 0.785 | 0.424 | -0.205 | -0.132
TGAATGAGCTTATAAGATCAGGGAACGTTGCAAA | -0.538 | -0.891 | -0.553 | -0.584 | -0.76 | -0.485 | -0.117 | -0.382 | 0.0852 | -0.46
GTACCAAGGTTAATAGGTCGTTGATGAGTAGGCG | 2.13 | 1.67 | 0.289 | 1.34 | -0.213 | 3.18 | 3 | 3.43 | 1.01 | 2.5
GATACAGGGTCAGCTAGAGGCCAGAGCATGGAAA | 4.96 | 2.87 | -0.62 | 2.42 | -0.712 | 4.58 | 3.81 | 3.58 | 1.01 | 2.09
CCGACTGGGGCACAAGGTTACCATAAGCCAGCCC | 0.122 | 1.73 | -0.433 | 0.74 | -1.16 | 2.2 | 2.92 | 3.16 | 0.724 | 2.49
ATTCAAAGTTCAGGACGAGGTAACGTAAAGCACG | 4.14 | 4.12 | 1.92 | 2.22 | 1.06 | 3.21 | 2.19 | 2.41 | 1.01 | 1.54
TCTTGTAGATCAAAGATTAAGAAAGCCGAAGCCT | 0.277 | 0.499 | -0.302 | 0.245 | -0.0264 | 1.12 | 1.55 | 3.63 | 3.56 | 3.75
CAATCTAGGTCAAGAGGTCAAAGTCCGCTTCCCG | 7.07 | 6.49 | 6.61 | 5.64 | 2.31 | 6.48 | 10.2 | 8.66 | 7.43 | 9.5
TAGGCTAGGTCATTGGGCCAGTATAGTACGCATC | 4 | 2.77 | 0.321 | 1.87 | 0.37 | 3.73 | 3.73 | 3.76 | 0.966 | 2.24
ACTAGCACGCCAAGTTTGGGTCACTCAAACAAAG | 0.0024 | -0.138 | -0.715 | 0.642 | -0.337 | 1.17 | -0.0065 | -0.00833 | -0.577 | -0.34
CTCGAAAGGCCGTGCTCAGGTGAGTATACCAAAC | -0.251 | -0.522 | -0.406 | -0.298 | -0.835 | -0.342 | -0.381 | -0.723 | -0.648 | -0.958
AGAATGAGGTTACCAAAGATCAGGGAGACGCTTG | 2.11 | 6.33 | -0.321 | 3.23 | -0.156 | 3.38 | 2.8 | 2.92 | 1.02 | 2.15
TCTTGTATATCAAAGGTTAAGAAAGCCGAAGCCT | 1.57 | 2.66 | 1.24 | 2.13 | 0.723 | 3.79 | 6 | 6.59 | 6.78 | 7.96
GCATATAGTTAATACAAGGTGAAAGTCCGATTGT | 0.799 | 0.553 | 0.623 | 0.44 | -0.202 | 0.488 | 0.801 | 0.639 | 0.496 | 0.653
TTTGCTAGGTCAACGATGGTCAGCTAATCTGCTA | 3.71 | 4.07 | 1.84 | 2.07 | -0.0738 | 3.59 | 3.4 | 3.77 | 1.38 | 2.86
CCGACTGGGGCAAGTTTACCATAACGCACAGCCA | -0.129 | 0.0135 | 0.16 | 0.0377 | -0.603 | 0.536 | 0.987 | 0.774 | -0.288 | 0.451
TCGAGTTGGTCAAAGGTCACACACTCGAAATGCG | 5.98 | 5.57 | 3.08 | 5.33 | 0.74 | 6.37 | 10.4 | 9.4 | 8.64 | 11.3
CCGACTGGGGCAAGGTTATCATAACGCACAGCCA | 0.246 | 0.372 | -0.203 | 0.586 | -1.17 | 1.56 | 2.69 | 3.04 | 0.861 | 2.36
ATCTCTAGGTAACCAAGTTCAGTGTATGCCGAAC | 0.4 | 0.852 | 0.996 | 0.524 | 0.803 | 1.06 | 0.577 | 0.99 | 0.331 | 0.721
